Most compounds without a hit are left out; they make up all but 2.8% or so of the library.
pPAFAH FP inh: pPAFAH (human) enzyme inhibition; 330,000 tested, 1.5% active; Q13093; inhibition, % at 3.39 µM; recombinant pPAFAH, FP-rhodamine probe fluorescence polarization; AID 463082;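 active = inhibition above the mean inhibition across the screen plus 3 SD, cut at about 25% in these data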;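 note: inhibitors block binding of the rhodamine activity-based probe so polarization drops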
Target sequence (Q13093 whole entry, looked up): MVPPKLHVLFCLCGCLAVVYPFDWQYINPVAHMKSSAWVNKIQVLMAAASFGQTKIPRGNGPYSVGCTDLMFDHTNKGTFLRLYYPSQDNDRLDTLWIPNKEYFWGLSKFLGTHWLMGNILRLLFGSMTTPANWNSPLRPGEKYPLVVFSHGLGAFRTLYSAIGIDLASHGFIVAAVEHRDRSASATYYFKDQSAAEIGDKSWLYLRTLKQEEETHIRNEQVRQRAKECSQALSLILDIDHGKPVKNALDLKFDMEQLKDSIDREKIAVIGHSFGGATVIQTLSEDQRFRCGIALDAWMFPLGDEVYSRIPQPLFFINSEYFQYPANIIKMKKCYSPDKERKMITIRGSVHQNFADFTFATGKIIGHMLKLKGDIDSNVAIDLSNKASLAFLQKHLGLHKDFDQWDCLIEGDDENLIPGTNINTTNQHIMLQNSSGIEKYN
PAFAH1B2 FP inh: blocks human PAF acetylhydrolase 1b catalytic subunit 2; AID 492953; recombinant PAFAH1B2, FP-rhodamine activity probe, fluorescence polarization; inhibition, % at 3.39 µM; 340,000 tested, 1.2% active;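 active = inhibition above the mean of all tested compounds plus 3 SD, cut at about 24% in these data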
Target sequence (P68402 whole entry, looked up): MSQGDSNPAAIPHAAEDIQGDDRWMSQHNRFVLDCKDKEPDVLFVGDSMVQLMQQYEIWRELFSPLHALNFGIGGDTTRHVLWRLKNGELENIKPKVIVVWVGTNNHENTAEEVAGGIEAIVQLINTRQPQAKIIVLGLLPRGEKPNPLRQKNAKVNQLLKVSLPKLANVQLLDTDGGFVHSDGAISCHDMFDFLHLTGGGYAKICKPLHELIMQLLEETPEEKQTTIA
PAFAH1B3 inh: PAFAH1B3 (human) inhibition; recombinant PAFAH1B3, FP-rhodamine probe, fluorescence polarization; inhibition, % at 3.39 µM; 340,000 tested, 0.28% active; AID 492972;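 active = inhibition above the screen-wide average of all tested compounds plus 3 SD, cut at about 25% in these data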
Fam108B inh: counter-screen for RBBP9 inhibitors: inhibitors of mouse Fam108B; recombinant Fam108B, FP-Rh probe fluorescence polarization; inhibition, % at 9.51 µM; 300,000 tested, 0.33% active; AID 1947;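 active = inhibition above the screen mean inhibition plus 3 SD, computed separately per campaign, cut at about 18% in these data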;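 note: inhibitors lower polarization as less probe binds the enzyme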
PAFAH2 inh: PAFAH2 (human) inhibition; recombinant PAFAH2, FP-rhodamine activity probe, fluorescence polarization; 340,000 tested, 0.99% active; Q99487; inhibition, % at 3.39 µM;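 active = inhibition above the mean over all tested compounds plus 3 SD, cut at about 30% in these data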;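 note: inhibitors block probe labeling of enzyme so polarization drops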
PME-1 primary: blocks human protein phosphatase methylesterase 1. Q9Y570. AID 2130. inhibition, % at 5.9 µM. recombinant PME-1, FP-Rh probe fluorescence polarization. 320,000 tested, 0.53% active;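 active = inhibition above the campaign mean of all compounds plus 3 SD, cut at about 26% in these data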;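 note: competitive labeling of PME-1 active site by serine hydrolase directed probe; inhibitors block probe labeling so polarization falls and inhibition rises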
Of the large screens only hits and unclear results are named; the others gave an inactive call.

N#CC1=C(SCC(=O)NC23CC4CC(CC(C4)C2)C3)NC(=O)C(C#N)C12CCCCC2 (stereo not drawn)	PAFAH1B2 FP inh 37, PAFAH2 inh 33
O=C(COc1ccc(S(=O)(=O)N2CCCC2)cc1)N1CCCCC1	none
Cc1ccc(CN2C(=O)CSC2c2ccc(F)cc2)cc1 (stereo not drawn)	PAFAH1B2 FP inh 25.7
CCOC(=O)c1c2c(n(-c3ccc(OC)cc3)c1C)C(=O)C(=O)c1ccccc1-2	PAFAH1B2 FP inh 31, PAFAH1B3 inh 77, PAFAH2 inh 56 (no result: pPAFAH FP inh, Fam108B inh, PME-1 primary)
CCN(CC)CCNC(=O)/C(=C/c1cn(C)c2ccccc12)NC(=O)c1ccc(OC)c(OC)c1	none
CC(=O)Nc1c(Cl)cc(Cl)c2c1Cc1cc(Cl)ccc1-2	none (no result: pPAFAH FP inh, Fam108B inh, PME-1 primary)
Cc1cc(C)c(NC(=O)CN2CCN(c3ccccn3)CC2)c(C)c1	none
O=C(/C=C/c1ccc(O)c([N+](=O)[O-])c1)c1ccc2ccccc2c1	pPAFAH FP inh 31.6, PAFAH1B2 FP inh 28.8, PAFAH2 inh 44.0
COc1ncnc(OC)c1NC(=O)c1ccc(F)cc1	none
Cc1cccn2c(=O)c(C=NCc3ccco3)c(Nc3ccc(SC(F)F)cc3)nc12	pPAFAH FP inh 34.4
Cc1occc1C(=O)N1CCC2(CCCN(Cc3ccc(F)c(F)c3)C2)C1 (stereo not drawn)	none
CS(=O)(=O)N(CC(=O)NCCSc1ccc(Cl)cc1)c1ccc2c(c1)OCO2	PAFAH1B2 FP inh 25.4
CC(C)n1c(=S)[nH]c2scc(-c3cccs3)c2c1=O	pPAFAH FP inh 32.7
CCc1cccc(NS(=O)(=O)c2ccc3c(c2)CCC(=O)N3)c1	none
COC/C=C/C1=CC2=CC(=O)C(C)(OC(=O)c3cnc4ccccc4n3)C(=O)C2=CN1CCc1ccccn1 (stereo not drawn)	pPAFAH FP inh 25 (no result: PAFAH1B2 FP inh, PAFAH1B3 inh, PAFAH2 inh)
COc1ccc(CNC(=O)CCSCc2cccc(F)c2)cc1	pPAFAH FP inh 27.2
Cc1cc(C)c(NC(=O)C2CCCO2)c(C)c1NC(=O)C1CCCO1 (stereo not drawn)	none
COc1ccc(-c2cnnc(N/N=C/c3ccc(O)c(O)c3)n2)cc1	PME-1 primary 29
CCOc1ccc(C(=O)NC(C)CCc2ccccc2)cc1 (stereo not drawn)	PME-1 primary 39
O=C(COC(=O)c1ccc(S(=O)(=O)N2CCCCCC2)cc1)NCc1ccc(F)cc1	none (no result: pPAFAH FP inh, Fam108B inh, PME-1 primary)
N/C(Cc1cccs1)=N\OC(=O)COc1ccc(Br)cc1	PAFAH1B2 FP inh 28
O=C(CN1CCN(S(=O)(=O)c2ccc(Cl)cc2)CC1)c1ccc(O)c(O)c1	PAFAH1B2 FP inh 33
CC1Oc2ccccc2N(CC(=O)NCCN2CCOCC2)C1=O (stereo not drawn)	none
CCC(C)(C)n1nnnc1C(c1ccncc1)N1CCC(Cc2ccccc2)CC1 (stereo not drawn)	pPAFAH FP inh 26.0
O=C(CSc1nc2ccccc2s1)Nc1ccc(N2CCOCC2)c(Cl)c1	none
CC(C)CC1Nc2ccc(C(=O)NCCCN3CCCCC3C)cc2NC1=O (stereo not drawn)	none
O=[N+]([O-])c1ccc(Cl)c(C[n+]2cccc3ccccc32)c1	none
Cc1[nH]n(-c2ccccc2)c(=O)c1/C=N/NC(=O)c1cccc([N+](=O)[O-])c1	none
CCc1ccc(S(=O)(=O)NCCc2csc(-c3ccccc3)n2)s1	PAFAH1B2 FP inh 39.0
CC(=O)Nc1ccc(C23CC4CC(CC(C4)C2)C3)cc1	PAFAH1B2 FP inh 25.5
Cc1cc(N)ccc1N1CCCC1	pPAFAH FP inh 26.1, PME-1 primary 32.7
O=C(O)c1ccc(Cl)c(S(=O)(=O)Nc2ccc(OCc3ccccc3)cc2)c1	PAFAH1B2 FP inh 26
O=C(COC(=O)c1ccc(Br)c(S(=O)(=O)N2CCOCC2)c1)NCCc1ccccc1	none (no result: Fam108B inh, PME-1 primary)
COc1cc(N)c(C(=O)c2nccc3cc(OC)c(OC)cc23)cc1OC	none
COc1ccccc1C(=O)ON=C1c2ccccc2-c2ccccc21	pPAFAH FP inh 29, PAFAH2 inh 57
CCCNC(=O)c1ccc2c(=O)c(O)c(-c3ccc(F)cc3)[nH]c2c1	none
CC(=O)C(N=Nc1ccccc1)(Sc1nnc(-c2ccccc2)n1-c1ccccc1)C(=O)Nc1ccccc1 (stereo not drawn)	PAFAH1B2 FP inh 26.3
COC(=O)c1ccc(OC(=O)c2ccco2)cc1	none
O=c1cc(-c2ccc(Cl)c(Cl)c2)[nH][nH]1	pPAFAH FP inh 26
O=C(NCC1CCOCC1)C1CCC(=O)N(Cc2cccc(C(F)(F)F)c2)C1 (stereo not drawn)	none
O=C(O)c1cc(S(=O)(=O)N(Cc2ccccc2)c2ccc(Cl)cc2)ccc1Cl	PAFAH1B2 FP inh 29.5
COc1cccc(C(=O)NC(=S)N2CCN(c3ccc(C(F)(F)F)cc3[N+](=O)[O-])CC2)c1	pPAFAH FP inh 26.1
COc1ccc(/C(C)=N/NC(=O)CNC(=O)CCc2ccccc2)c(OC)c1	none
O=C(CCc1c[nH]c2ccccc12)NCCc1ccc(Cl)cc1	PAFAH1B2 FP inh 28
Cc1nc2c(C(=O)NCc3ccccc3Cl)c[nH]n2c(=O)c1Cl	pPAFAH FP inh 32.1
Cc1cscc1NC(=O)/C=C/C(=O)O	none (no result: PAFAH1B2 FP inh, PAFAH1B3 inh, PAFAH2 inh)
CCOc1ccc(CN2C(=O)CC(=O)N(S(=O)(=O)c3ccc(OCC)cc3)C2=O)cc1	none
CC1CCc2[nH]c3ccc(C(=O)N(C)CC(=O)Nc4ccc(F)cc4)cc3c2C1 (stereo not drawn)	PAFAH1B2 FP inh 39.5, PAFAH2 inh 49.4
CC(OC(=O)c1cccnc1Cl)C(=O)NCc1ccccc1 (stereo not drawn)	none (no result: Fam108B inh)
C/C(=N\NC(=O)c1nnn(-c2nonc2N)c1CN1CCOCC1)c1ccc(CC(C)C)cc1	none
Cc1ccc(SCC(=O)OCC(=O)N(CC(C)C)C2CCS(=O)(=O)C2)cc1C (stereo not drawn)	none
COc1cccc(/C=N/NC(=O)N/N=C/c2cccc(OC)c2O)c1O	none
O=C(c1ccccn1)N1CCCC(N2CCN(c3ccccc3)CC2)C1 (stereo not drawn)	none
COC(=O)CCCC1=CC2=CC(=O)C(C)(OC(=O)c3cnc4ccccc4n3)C(=O)C2=CO1 (stereo not drawn)	pPAFAH FP inh 32 (no result: PAFAH1B2 FP inh, PAFAH1B3 inh, PAFAH2 inh)
CCOc1ccc2nc(N3CCCC(C(=O)NCC4CCCO4)C3)sc2c1 (stereo not drawn)	none
O=C1/C(=C/c2cccs2)CCC/C1=C\c1cccs1	pPAFAH FP inh 29
Cc1ccc(-n2cccc2/C=C2/C(=N)N3C(=NC2=O)SN=C3S(C)(=O)=O)cc1	PAFAH1B2 FP inh 28
CCOc1ccccc1OCCCC(=O)N1CCN(S(=O)(=O)c2ccc(C)cc2)CC1	PAFAH1B2 FP inh 29
CCCOc1ccc(C(=O)Nc2ccc(S(=O)(=O)Nc3onc(C)c3C)cc2)cc1	pPAFAH FP inh 30

Assay outcomes as filed in PubChem.
